# Experimental data taken from PubChem BioAssay AID588675 (Johns Hopkins Ion Channel Center, 2011).
# Among all 310,000 compounds or so, about 1,900 (0.61%) were called active. This is one part of a sample in which actives are shown more often than they occur.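 The calls were made as follows: active = plate-corrected calcium response at least 3 library SD above typical, normal starting fluorescence, not activating the receptor alone; inactive = the rest.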
# Molecular target: Mas-related G-protein coupled receptor member X1 (Homo sapiens) (UniProt Q96LB2)
# Sequence (Q96LB2 whole entry, looked up): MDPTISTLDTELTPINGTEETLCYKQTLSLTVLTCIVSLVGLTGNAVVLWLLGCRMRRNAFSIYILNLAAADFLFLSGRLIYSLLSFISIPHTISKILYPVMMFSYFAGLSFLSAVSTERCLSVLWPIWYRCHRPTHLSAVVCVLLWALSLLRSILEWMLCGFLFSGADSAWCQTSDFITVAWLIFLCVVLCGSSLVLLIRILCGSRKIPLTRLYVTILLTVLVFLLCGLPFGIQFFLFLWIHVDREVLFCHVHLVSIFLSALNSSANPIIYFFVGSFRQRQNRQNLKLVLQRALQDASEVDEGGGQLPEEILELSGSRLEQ
# Experiment: allosteric enhancers of human MrgX1 signaling – HEK293 cells, Fluo-4 calcium flux, primary screen (AID 588675);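 also: compound read alongside a low EC10 to EC30 dose of BAM8-22 agonist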;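 as to B-score: peak minus trough fluorescence over baseline measured at the second addition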
# Conditions: MrgX1-HEK293, Fluo-4 calcium flux, FDSS, at 10 µM; hits give high values
row,Structure (SMILES),B-score
1,Cn1cnnc1Sc1ccc(S(C)(=O)=O)cc1[N+](=O)[O-],12.1 (active)
2,COc1cccc2c(C)c(C(=O)O)[nH]c12,inactive
3,O=C(Oc1ccc(C(=S)N2CCOCC2)cc1)c1ccc(F)cc1,12.3 (active)
4,COC(=O)Cc1cc(=O)n(-c2nc3ccccc3s2)[nH]1,7.64 (active)
5,CCOC(=O)c1cnc2ccc(F)cc2c1Nc1ccc2c(c1)OCCO2,inactive
6,CCOc1ncccc1C(=O)NNC(=O)c1cccc(S(=O)(=O)Nc2ccccc2OC)c1,7.54 (active)
7,CC(C)(C)Oc1ncc(Br)c(OC(C)(C)C)n1,inactive
8,Brc1ccc(C2=CC(c3ccco3)n3ncnc3N2)cc1 (stereo not given),inactive
9,COC(=O)c1c(NC(=O)COC(=O)[C@@H](NS(=O)(=O)c2ccccc2)C(C)C)sc2c1CCC2,inactive
10,O=C(OCc1ccc([N+](=O)[O-])cc1)C1CC(=O)N(Cc2ccccc2Cl)C1 (stereo not given),inactive
11,Cc1ccc(S(=O)(=O)N2CCOCC2)cc1C(=O)Nc1ccccc1N1CCCC1,inactive
12,COc1ccc(-c2nc3cc([N+](=O)[O-])ccc3o2)cc1OC,11 (active)
13,O=C(c1ccccc1)C(Cn1cncn1)C(Sc1ccccc1)c1ccccc1 (stereo not given),inactive
14,COc1ccc([N+](=O)[O-])cc1-c1nc2ccccc2nc1-c1ccccc1,inactive
15,CC(=O)N1c2ccc(S(=O)(=O)N3CCCC(C(=O)NCc4ccc(Cl)cc4)C3)cc2CC1C (stereo not given),inactive
16,Cc1oc2cc3oc(=O)ccc3cc2c1C,inactive
17,O=[N+]([O-])C(=c1ccc2c(c1)N1C3=C(CCCC3)CC3CCCCC31N=2)[N+](=O)[O-] (stereo not given),inactive
18,CCOc1ccc(C2=CC(c3ccccc3)n3ncnc3N2)cc1 (stereo not given),7.44 (active)
19,Cc1ccc(-n2cnc3ncnc(-c4ccccc4)c32)cc1,7.18 (active)
20,CCCCOc1ccc(N(CC(=O)NC(C)C)C(=O)CCC(=O)Nc2ccccn2)cc1,inactive
21,COc1ccccc1CNC(=O)C1CCN(S(=O)(=O)c2ccc3c(c2)OCCO3)CC1,inactive
22,CN(CC(=O)Nc1cccc(F)c1)C(=O)C1CC(=O)N(CCc2ccccc2)C1 (stereo not given),inactive
23,S=c1nc(C23CC4CC(CC(C4)C2)C3)nc2sccn12,inactive
24,CCN1CCCC1CNC(=O)c1cc2cc(OC)c(OC)cc2[nH]1 (stereo not given),inactive

row,Structure (SMILES),B-score
1,Cc1nc2sccn2c(=O)c1S(=O)(=O)NCCc1ccccc1,inactive
2,Nc1ccc(Oc2ccc(Cl)cc2)cc1,6.95 (active)
3,O=C(c1ccc(OC2CCN(C/C=C/c3ccc(F)cc3)CC2)cc1)N1CCCCC1,inactive
4,COc1ccc(C(=O)N2CC3(C)CC2CC(C)(C)C3)cc1OC (stereo not given),inactive
5,COc1ccccc1-n1nnnc1S(=O)(=O)Cc1ccc(Cl)cc1,inactive
6,O=C(NNC(=O)c1cc2c(s1)CCCC2)c1ccccc1,6.55 (active)
7,CC(C)Nc1nnc(SCC(=O)/C=C2\N(C)c3ccccc3C2(C)C)s1,inactive
8,O=[N+]([O-])c1ccc2oc(-c3cccc(O)c3)nc2c1,inactive
9,COc1ccc(C(=O)/C=C/c2ccc(-c3ccccc3)cc2)cc1CSCC(=O)O,inactive
10,CC(=O)c1ccc(N=C2SCCCN2C(=O)C2CCCCC2)cc1,inactive
11,O=C(C[C@H]1C(=O)N(c2ccc(F)c(F)c2)C[C@@H]1Cc1ccccc1)Nc1ccccc1,inactive
12,CC(C)(C)c1nc2ccccc2c(=O)n1N1C(=O)c2ccccc2C1=O,inactive
13,Brc1ccccc1C1Nc2cccc3cccc(c23)N1,11.9 (active)
14,CC(=O)NS(=O)(=O)c1ccc(N/C(N)=N/c2nc(C)cc(C)n2)cc1,inactive
15,Cc1nnc(SCC(=O)NC(=O)NC2CCCC2)n1N,inactive
16,Cc1c(CC(=O)NCCCCCC(=O)O)c(=O)oc2cc3occ(-c4ccccc4)c3cc12,inactive
17,OCCn1c(-c2ccccc2)csc1=Nc1ccccc1,14.7 (active)
18,O=C(Nc1cccc(Cl)c1)c1cc(S(=O)(=O)N2CCCCC2)c[nH]1,inactive
19,Cc1nn(-c2ccc([N+](=O)[O-])cc2)c(N)c1-c1ccccc1,inactive
20,O=C(c1cccc(-n2cccc2)c1)N1CCN(S(=O)(=O)c2ccc(F)cc2)CC1,inactive
21,Fc1ccccc1/C=C1\CCCC2=C1Nc1ncnn1C2c1ccccc1F (stereo not given),7.46 (active)
22,CN1CCN(CCC(=O)N/N=C/C=C2\N(C)c3ccccc3C2(C)C)CC1,inactive
23,Cn1nc(C(F)(F)F)c(-c2ccc(F)cc2)c1NC(=O)CSCC(=O)O,inactive
24,CCCC(=O)Nc1ncnc2c1ncn2[C@@H]1O[C@@H]2OP(=O)(O)OC[C@H]2[C@H]1OC(=O)CCC,inactive

row,Structure (SMILES),B-score
1,CC1CCN(CCCNC(=O)CN2C(=O)CSc3ccc(S(=O)(=O)N4CCCCC4)cc32)CC1,inactive
2,Cc1cc(NC(=O)OC(C)C)ccc1-c1ccc(NC(=O)OC(C)C)cc1C,inactive
3,COc1c(C(C)C)oc2cc3oc(=O)ccc3cc12,9.1 (active)
4,N#C/C=C(/c1ccc(F)cc1)N1CCOCC1,inactive
5,CCOc1cc(C(=O)Nc2ccc(S(=O)(=O)Nc3cnc4ccccc4n3)cc2)cc(OCC)c1OCC,inactive
6,O=C(c1ccc(OC2CCN(C(=O)c3cccnc3)CC2)cc1)N1CCCCCC1,6.62 (active)
7,CC(C)N(c1ccccc1)c1ncnc(NCCC(=O)O)c1[N+](=O)[O-],inactive
8,COc1ccc(CN(C)C(=O)Cc2ccsc2)c(OC)c1OC,inactive
9,Cc1ccc(/C=C/C(=O)O)cc1S(=O)(=O)N1CCC(Cc2ccccc2)CC1,inactive
10,Fc1ccccc1COc1cccc2cccnc12,inactive
11,N#CCCCn1c(O)c(N=NC(=O)C(O)c2ccccc2)c2ccccc21 (stereo not given),inactive
12,COc1ccc(C2c3[nH]c4ccccc4c3CCN2CCCn2cccn2)cc1C (stereo not given),inactive
13,Cc1ccc(NS(=O)(=O)c2ccc(-c3coc(C)n3)cc2)c(C)c1,inactive
14,O=C(NCCCc1ccccc1)C1CCC(CNc2c(N3CCCCC3)c(=O)c2=O)CC1 (stereo not given),inactive
15,O=C(/C=C/c1ccc(OCc2c(F)cccc2Cl)cc1)N1CCOCC1,inactive
16,Cc1nn2cc(-c3ccc(Cl)cc3)cnc2c1Br,inactive
17,COc1ccc(C2(C)NC(=O)N(CC(=O)c3ccc4c(c3)OCO4)C2=O)cc1 (stereo not given),inactive
18,C#CCOCCOCCOCCNc1nc(N2CCN(C(=O)CCCCCCCCCCNC(=O)[C@H](CCCCN)n3cc(C)nn3)CC2)nc(N2CCN(C(=O)CCCCCCCCCCNC(=O)[C@H](CO)n3cc(CCCSC)nn3)CC2)n1,inactive
19,O=C(O)CCn1cc(/C=C/C(=O)c2ccc(Cl)cc2)c(-c2cccc(Br)c2)n1,inactive
20,CCOc1ccc(NC(=O)N2CC=C(n3c(=O)[nH]c4ccccc43)CC2)cc1,7.16 (active)
21,CCOc1ccc(NC(=O)N2CCN(CC)CC2)cc1,inactive
22,CCOC(=O)Cn1c(O)c(N=NC(=O)CNC(=O)Cc2ccccc2)c2ccccc21,inactive
